# Results from PubChem BioAssay AID1159580 (chemical genetic matrix, 2015).
# The campaign covered roughly 5,500 compounds. About 2,000 (36%) were called active. Inconclusive results (about 18%) are left out. Some of the results follow. A number with no mark means an inactive call. Cut-off read from the data, not from the text of the source: active = normalized growth mostly below about 0.91 (no sharp cut-off); inconclusive = no clear call, values can overlap the other calls; inactive = mostly above about 0.92.
# Test: chemical genetic growth profiling, strain panel (AID 1159580);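 note: tested at 20 µM; growth read once vehicle control cultures reached saturation at 30 °C; 1 = growth at the plate median or of vehicle wells; lower values mean less growth of the strain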
# Details: growth OD
smiles,measurement,setting,value
Cc1cc2c3c(c1)c(O)cc(=O)n3CCC2,normalized growth,"S. cerevisiae deletion strains, locus YAL013W, strain DEP1, hits give low values",0.967
same,normalized growth,"S. cerevisiae deletion strains, locus YBR229C, strain ROT2, hits give low values",0.989
same,normalized growth,"S. cerevisiae deletion strains, locus YDL101C, strain DUN1, hits give low values",0.981
same,normalized growth,"S. cerevisiae deletion strains, locus YDL134C, strain PPH21, hits give low values",0.968
same,normalized growth,"S. cerevisiae deletion strains, locus YDR150W, strain NUM1, hits give low values",1
same,normalized growth,"S. cerevisiae deletion strains, locus YEL061C, strain CIN8, hits give low values",1.01
same,normalized growth,"S. cerevisiae deletion strains, locus YGR078C, strain PAC10, hits give low values",0.991
same,normalized growth,"S. cerevisiae deletion strains, locus YGR229C, strain SMI1, hits give low values",0.974
same,normalized growth,"S. cerevisiae deletion strains, locus YHR030C, strain SLT2, hits give low values",0.518 (active)
same,normalized growth,"S. cerevisiae deletion strains, locus YHR087W, strain rtc3, hits give low values",0.991
same,normalized growth,"S. cerevisiae deletion strains, locus YJL187C, strain SWE1, hits give low values",0.984
same,normalized growth,"S. cerevisiae deletion strains, locus YJR043C, strain POL32, hits give low values",0.984
same,normalized growth,"S. cerevisiae deletion strains, locus YJR075W, strain HOC1, hits give low values",1
same,normalized growth,"S. cerevisiae deletion strains, locus YKL190W, strain CNB1, hits give low values",0.988
same,normalized growth,"S. cerevisiae deletion strains, locus YLR039C, strain RIC1, hits give low values",0.544 (active)
same,normalized growth,"S. cerevisiae deletion strains, locus YLR058C, strain SHM2 (second series), hits give low values",0.995
same,normalized growth,"S. cerevisiae deletion strains, locus YLR085C, strain ARP6, hits give low values",0.968
same,normalized growth,"S. cerevisiae deletion strains, locus YLR262C, strain YPT6, hits give low values",0.549 (active)
same,normalized growth,"S. cerevisiae deletion strains, locus YML094W, strain GIM5, hits give low values",1.02
same,normalized growth,"S. cerevisiae deletion strains, locus YMR219W, strain ESC1, hits give low values",0.969
same,normalized growth,"S. cerevisiae deletion strains, locus YMR263W, strain SAP30, hits give low values",0.968
same,normalized growth,"S. cerevisiae deletion strains, locus YNL128W, strain TEP1, hits give low values",0.989
same,normalized growth,"S. cerevisiae deletion strains, locus YNL153C, strain GIM3, hits give low values",0.971
same,normalized growth,"S. cerevisiae deletion strains, locus YNL298W, strain CLA4 (second series), hits give low values",1.01
same,normalized growth,"S. cerevisiae deletion strains, locus YNL322C, strain KRE1, hits give low values",0.993
same,normalized growth,"S. cerevisiae deletion strains, locus YNR030W, strain Alg12, hits give low values",0.989
same,normalized growth,"S. cerevisiae deletion strains, locus YOL006C, strain TOP1, hits give low values",1.03
same,normalized growth,"S. cerevisiae deletion strains, locus YPL055C, strain LGE1, hits give low values",0.88
same,normalized growth,"S. cerevisiae deletion strains, locus YPL241C, strain CIN2, hits give low values",0.96
same,normalized growth,"S. cerevisiae deletion strains, locus YPR135W, strain CTF4, hits give low values",0.918
same,normalized growth,"S. cerevisiae strains, strain wild type, hits give low values",0.967
